FLuc modulator: firefly luciferase modulation, counter-screen for miR-21 project. 360,000 tested, 6.9% active. AID 588342. Potency, µM (highest dose often 57.5 µM), hits mostly inhibitors. purified FLuc, Km substrates, luminescence inhibition. P08659; note: nearly all actives have a fitted effect of over 55% in size
Target sequence (P08659 whole entry, looked up): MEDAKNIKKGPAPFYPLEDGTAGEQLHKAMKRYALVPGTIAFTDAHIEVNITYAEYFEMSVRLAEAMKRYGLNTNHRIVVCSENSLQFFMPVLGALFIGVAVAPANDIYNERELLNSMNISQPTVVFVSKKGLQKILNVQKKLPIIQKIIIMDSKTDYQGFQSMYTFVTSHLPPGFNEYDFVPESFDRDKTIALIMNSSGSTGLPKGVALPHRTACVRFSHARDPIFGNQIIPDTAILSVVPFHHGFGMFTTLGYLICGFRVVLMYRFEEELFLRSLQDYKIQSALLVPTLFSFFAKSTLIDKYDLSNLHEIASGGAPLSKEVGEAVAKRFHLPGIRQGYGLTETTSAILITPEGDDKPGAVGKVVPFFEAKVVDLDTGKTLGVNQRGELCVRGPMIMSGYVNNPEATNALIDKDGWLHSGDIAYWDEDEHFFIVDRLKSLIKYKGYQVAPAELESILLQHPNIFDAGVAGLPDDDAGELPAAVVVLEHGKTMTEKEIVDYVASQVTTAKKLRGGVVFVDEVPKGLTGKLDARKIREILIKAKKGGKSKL
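Purified P. pyralis luciferase (10nM final) with 10uM D-luciferin and 10uM ATP (Km levels) in 50mM Tris acetate pH 7.5, 10mM Mg acetate, 0.01% Tween-20, 0.05% BSA; qHTS 6-point titration, ~60 µM downward; luminescence read.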
NPC1 promoter act: activates the NPC1 promoter | Huh7 NPC1 promoter luciferase reporter, 24 h | Potency, µM (series often up to 9.22 µM), usual class: activators | 320,000 tested, 2.4% active | AID 485313; note: nearly all actives have a fitted effect of over 60% in size
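Readout is luciferase luminescence, reflecting NPC1 promoter activation in stably transfected Huh7 cells after 24 h compound exposure at 37 °C in reduced-serum medium with 10% FBS.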
ELG1 genotox: induces genotoxicity in HEK293T cells with luciferase-tagged ELG1; HEK293T ELG1-luciferase reporter, luminescence, 16 h; 330,000 tested, 1.3% active; Potency, µM (top dose mostly 46 µM), actives largely listed as activators; note: nearly all actives have a fitted effect of over 60% in size
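Reporter readout depends on ELG1 protein level, which increases with genetic stress. After 16 hr compound exposure at 37 °C, luciferase activity was quantified using ONE-Glo.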
KinaseGlo FLuc: blocks Kinase-Glo luciferase, a counter-screen artifact | Kinase-Glo luciferase, ATP luminescence, 8 min | Potency, µM (top dose mostly 38.3 µM), most hits filed as inhibitors | 200,000 tested, 0.28% active; note: nearly all actives have a fitted effect of over 60% in size
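Compounds were added to a substrate mix at pH 7.2 (50 mM imidazole, 10 uM ATP, within the enzyme's linear range), followed by Kinase-Glo detection reagent; luminescence was measured after 8 minutes at ambient temperature.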
Rab9 prom act: activates the Rab9 promoter; Huh7 Rab9 promoter-luciferase reporter, luminescence, 24 h; Potency, µM (series often up to 9.22 µM), hits mostly activators; 320,000 tested, 2.8% active; AID 485297; note: nearly all actives have a fitted effect of over 60% in size
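Using Huh7 cells stably transfected with Rab9 promoter–luciferase, compounds were incubated 24 h at 37 °C, 5% CO2; luciferase luminescence was read 10 min after reagent addition.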
SMN2 splice enh: SMN2 splice variant enhancement; HEK293 SMN2-luciferase splicing reporter, luminescence, 30-36 h; Potency, µM (titrated, usually from 46.1 µM), hits mostly activators; 210,000 tested, 2.8% active; AID 1458; note: nearly all actives have a fitted effect of over 55% in size
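HEK293 cells carry an SMN2 […]–luciferase reporter in which exon 7 inclusion puts luciferase in frame. Cells were plated 10-12 h before compound addition, then incubated 30-36 h at 37C. ONE-Glo luminescence was read; sodium butyrate at 4.5 mM final served as control.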
Each line names hits and unclear results; the compound was inactive in the other large screens. Compounds with a hit are over-represented: about 7.5% of the library has one in this group of screens. Calls come from the whole dose curve; as a rule, active = well fitted curve in the direction sought with a large enough effect; inconclusive = small, poorly fitted or top-dose-only effect, or another doubt; inactive = no such curve, though single readings can be large; an effect the other way counts as inactive or inconclusive.

CCN(c1ccccc1)S(=O)(=O)c1nnc(NC(=O)c2cccs2)s1	FLuc modulator 0.338µM (no result: NPC1 promoter act, ELG1 genotox, KinaseGlo FLuc, Rab9 prom act, SMN2 splice enh)
Cc1cc(C)n(-c2nc3cc(Cl)c(Cl)cc3nc2Nc2c(C)cccc2C)n1	none (no result: NPC1 promoter act, ELG1 genotox, KinaseGlo FLuc, Rab9 prom act)
COc1ccc(NC(=O)CSc2nnc(N)s2)cc1	none
O=C(COc1cc([N+](=O)[O-])cc2cccnc12)NCCC1=CCCCC1	none (no result: KinaseGlo FLuc, SMN2 splice enh)
Cc1ccc(C(=O)Nc2ncc(Cc3ccc(F)cc3)s2)o1	FLuc modulator 2.7µM, NPC1 promoter act 2.5µM, ELG1 genotox inconclusive, Rab9 prom act 2.8µM, SMN2 splice enh 11µM
Cc1nn2c(-c3ccco3)ccnc2c1-c1ccc(Br)cc1	FLuc modulator 9.5µM (no result: NPC1 promoter act, ELG1 genotox, KinaseGlo FLuc, Rab9 prom act)
COC(=O)C1CN(C(=O)COc2ccc(Cl)cc2Cl)c2ccccc2O1 (stereo unspecified)	FLuc modulator 19µM (no result: KinaseGlo FLuc, SMN2 splice enh)
COc1ccc(NC(=O)CSc2nc(N)c(C(=O)Nc3ccc(N(C)C)cc3)s2)cc1	FLuc modulator 1.3µM, NPC1 promoter act inconclusive, ELG1 genotox inconclusive, Rab9 prom act 3.2µM
CCc1ccc(NC(=O)C(=O)NCC(c2ccc3c(c2)OCO3)N2CCOCC2)cc1 (stereo unspecified)	none (no result: NPC1 promoter act, ELG1 genotox, KinaseGlo FLuc, Rab9 prom act, SMN2 splice enh)
COc1ccc2c(c1)sc1ncc(C(=O)NCc3cccc(C)c3)c(=O)n12	none (no result: NPC1 promoter act, ELG1 genotox, KinaseGlo FLuc, Rab9 prom act)
Cc1ccc2c(c1)c1ncnc(N3CCC4(CC3)OCCO4)c1n2C	FLuc modulator 10.7µM, SMN2 splice enh inconclusive
CCc1nc(SCC(=O)N2CCN(C(=O)c3ccco3)CC2)c2c3c(sc2n1)CCCC3	FLuc modulator 16.9µM
Cc1nn2c(-c3ccco3)ccnc2c1-c1ccc(Cl)cc1	FLuc modulator 5.4µM (no result: NPC1 promoter act, ELG1 genotox, KinaseGlo FLuc, Rab9 prom act)
COc1ccc(-n2nc(C(=O)NCC(=O)N3CCCC3)c3ccccc3c2=O)cc1	FLuc modulator 12µM (no result: KinaseGlo FLuc, SMN2 splice enh)
Cc1ccc(C(=O)O)cc1NC(=O)c1nsc2ccccc12	FLuc modulator inconclusive (no result: NPC1 promoter act, ELG1 genotox, KinaseGlo FLuc, Rab9 prom act)
Cc1nn2c(C(F)(F)F)cc(-c3ccc(OC(C)C)cc3)nc2c1C#N	none (no result: NPC1 promoter act, ELG1 genotox, KinaseGlo FLuc, Rab9 prom act)
CC(=O)Oc1ccc2oc(/C=C/N(C)C)c([N+](=O)[O-])c2c1	FLuc modulator 15.1µM, ELG1 genotox inconclusive
COc1ccc(C(=O)NC(=S)NCCc2ccccc2)cc1	FLuc modulator inconclusive
Nc1nonc1-n1nnc(C(=O)N/N=C/c2cccnc2)c1-c1cccs1	FLuc modulator inconclusive (no result: KinaseGlo FLuc, SMN2 splice enh)
COc1cccc(NC(=O)c2sc(NC(=O)c3ccncc3)nc2C)c1	FLuc modulator 19µM (no result: KinaseGlo FLuc, SMN2 splice enh)
COC(=O)c1ccc(COc2cc([N+](=O)[O-])cc3cccnc23)o1	FLuc modulator 21µM (no result: SMN2 splice enh)
CSc1nc2sc3c(c2c(=O)n1-c1ccc(F)c(Cl)c1)CCN(C(C)=O)C3	none (no result: NPC1 promoter act, ELG1 genotox, KinaseGlo FLuc, Rab9 prom act)
CCOC(=O)c1sc(NC(=O)c2ccc(S(=O)(=O)N(C)C)cc2)nc1C	SMN2 splice enh inconclusive
O=C(CCNc1ccc(F)cc1)c1cc2ccccc2o1	none
Cn1c(=O)n(CCOc2ccc(Cl)cc2Cl)c2ccccc21	none
N#C/C(=C\c1ccncc1)c1nc2ccccc2[nH]1	FLuc modulator inconclusive
O=c1c2sc3ccccc3c2n(Cc2ccccc2F)c(=O)n1Cc1ccccc1	none (no result: NPC1 promoter act, ELG1 genotox, KinaseGlo FLuc, Rab9 prom act)
COc1ccc(C(=O)Nc2nc3ccc(OC)cc3s2)cc1	FLuc modulator 1.7µM, NPC1 promoter act 2.5µM, ELG1 genotox inconclusive, Rab9 prom act inconclusive (no result: KinaseGlo FLuc, SMN2 splice enh)
Cc1ccc2nc(-c3ccc(N4C(=NC(=O)CCC(=O)O)SC5CS(=O)(=O)CC54)cc3)sc2c1 (stereo unspecified)	FLuc modulator 11µM, NPC1 promoter act inconclusive, ELG1 genotox inconclusive, Rab9 prom act 4.5µM (no result: KinaseGlo FLuc, SMN2 splice enh)
CCc1ccc(C(=O)Nc2nc(C)cs2)s1	FLuc modulator 0.953µM, ELG1 genotox inconclusive (no result: KinaseGlo FLuc, SMN2 splice enh)
Clc1ccccc1Cn1nnc(-c2cccs2)n1	FLuc modulator 15µM, NPC1 promoter act 3.2µM, ELG1 genotox 18µM, Rab9 prom act 3.5µM, SMN2 splice enh 13µM
CSc1ncccc1C(=O)Nc1nc2ccc(Oc3ccccc3)cc2s1	FLuc modulator 24µM
CN(C)c1ccc(CNC(=O)c2ccccc2NC(=O)c2nsc3ccccc23)cc1	none (no result: NPC1 promoter act, ELG1 genotox, KinaseGlo FLuc, Rab9 prom act, SMN2 splice enh)
COc1ccc2c(COC(=O)c3n[nH]c4ccccc34)cc(=O)oc2c1	FLuc modulator 3.01µM, NPC1 promoter act 3.16µM, ELG1 genotox inconclusive, Rab9 prom act 3.55µM, SMN2 splice enh 20µM
